PubChem BioAssay (NCI)
The panel holds about 83,000 compounds, 20% with a hit somewhere; the sample as a whole holds those more often.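 Testing used 96-well plates and a 48-hour single-concentration exposure. Example: -40 means 40% of the starting cells died.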 Calls of active or inactive are those of the source. How the source made its calls: active means growth percent below 10; inactive means the rest.

How the values were obtained:
Assay in all cases: NCI-60 one-dose screen, 48 h (100 = growth as untreated, 0 = no growth, -100 = all killed)
Settings in all cases: 10 µM unless noted
[1] = system: DU-145 prostate
[2] = system: K-562 leukemia
[3] = system: MALME-3M melanoma
[4] = system: MDA-MB-231 breast
[5] = system: RXF 393 renal
[6] = system: SF-268 CNS
[7] = system: SF-295 CNS
[8] = system: SF-539 CNS
[9] = system: UACC-257 melanoma
[10] = system: M14 melanoma

Measured: growth

C/C(=N\NC(=O)Nc1ccccc1)c1nnn(-c2ccc([N+](=O)[O-])cc2)c1C
inactive: [1] 105% | [2] 113% | [3] 108% | [4] 106% | [5] 78.2% | [6] 103% | [7] 108% | [8] 99.9% | [9] 108% | [10] 105%

CCOC(=O)c1c(NC(=O)c2ccc(C(F)(F)F)cc2)sc2c(CN3CCN(C)CC3)c(O)ccc12
active: [1] -39.1% | [2] -57.5% | [3] -56.9% | [4] -43.3% | [5] -86% | [6] -49.5% | [7] -58% | [8] -89.7% | [9] -13.5% | [10] -26.1%

C#C[C@]1(O)CC[C@H]2[C@@H]3CC=C4c5sc(Nc6cccc(F)c6)nc5CC[C@]4(C)[C@H]3CC[C@@]21C
active: [2] 0.936% | [5] -50.8% | [7] -51.9% | [8] -10.8%
inactive: [1] 31.3% | [3] 38.3% | [4] 30.6% | [6] 37.1% | [9] 44% | [10] 11%

CN1CCN(c2ccc(Nc3nc(NCCCNS(=O)(=O)c4ccccc4)c4sccc4n3)cc2)CC1
active: [3] -42.8% | [5] -29.8% | [8] -71.4% | [9] -15.6% | [10] -9.06%
inactive: [1] 56.4% | [2] 16.7% | [4] 38.1% | [6] 64.2% | [7] 38.4%

CN(C)CC(=O)Nc1nc(-c2cccc(NS(=O)(=O)c3cccc4c(N(C)C)cccc34)c2)cs1
inactive: [1] 103% | [2] 65.1% | [3] 85.2% | [4] 83.8% | [5] 88.5% | [6] 96.4% | [7] 70.4% | [8] 93.3% | [9] 86% | [10] 100%

CC(=O)N1N=C(c2cc3ccccc3oc2=O)CC1c1cn(-c2ccccc2)nc1-c1ccc(C)cc1 (stereo not given)
inactive: [1] 103% | [2] 103% | [3] 92.3% | [4] 94.4% | [5] 98.8% | [6] 98.7% | [7] 100% | [8] 90.1% | [9] 99.4% | [10] 101%

Nc1cc(C(=O)N/N=C\c2ccc(OC(F)F)c(OC3CCCC3)c2)nn1CC(O)c1ccccc1 (stereo not given)
inactive: [1] 105% | [2] 88.4% | [3] 112% | [4] 97.5% | [5] 96.3% | [6] 100% | [7] 101% | [8] 98.6% | [9] 104% | [10] 110%

NC1CC2(CCN(c3cnc(C(=O)Nc4cc(F)cc5cccnc45)cn3)CC2)C1
inactive: [1] 81.3% | [3] 96.2% | [4] 80.1% | [5] 73.5% | [6] 83.1% | [7] 58% | [8] 75.7% | [9] 103% | [10] 78.9%
active: [2] -13.3%

COc1ccc2c(c1)c(-c1nc(N)nnc1-c1c[nH]c3ccccc13)cn2C
inactive: [1] 59.6% | [2] 16.3% | [3] 37.2% | [4] 46.2% | [5] 39.5% | [6] 45.6% | [7] 23.7% | [8] 25.2% | [9] 67.4% | [10] 29.8%

Fc1ccc2nc(-c3cnn4cccnc34)sc2c1
inactive: [1] 103% | [2] 86.2% | [3] 108% | [4] 84.3% | [5] 92.9% | [6] 82.5% | [7] 100% | [8] 86.7% | [9] 100% | [10] 101%

CCCCc1nc2c(N)nc3ccccc3c2n1Cc1cccc(CN)c1
inactive: [1] 60.2% | [3] 22.6% | [4] 57.3% | [5] 47.6% | [6] 48.7% | [7] 55.8%
active: [2] 3.82% | [8] 5.63% | [9] -62.3% | [10] -89.2%

O=C(N/N=C/c1cc2ccccc2nc1Cl)c1cc(-c2nc3ccccc3[nH]2)nc2ccccc12
inactive: [1] 87.7% | [2] 83.6% | [3] 124% | [4] 99% | [5] 96.2% | [6] 87.8% | [7] 89.7% | [8] 103% | [9] 118% | [10] 109%

O=C(CCCCCCNC(=O)C(O)(O)C(F)(F)F)Nc1nc2ccccc2s1
active: [1] 6.73% | [5] -47.3% | [6] 8.81% | [7] -36.5% | [9] 8.93%
inactive: [2] 11.2% | [3] 14.4% | [4] 23.5% | [8] 10.5% | [10] 14.5%

CCOC(=O)c1c(N)c(C#N)cn1Cc1ccc(Cl)cc1Cl
inactive: [1] 93.5% | [2] 24.8% | [3] 85.6% | [4] 43.9% | [5] 63.1% | [6] 80.5% | [7] 80.2% | [8] 73.3% | [9] 92.7% | [10] 72.4%

CCn1c2ccc(/C=N/N(C)S(=O)(=O)CCN(C)C)cc2c2cc(/C=N/N(C)S(=O)(=O)CCN(C)C)ccc21
active: [2] 8.55% | [8] 4.32%
inactive: [1] 77.3% | [3] 62.7% | [4] 55% | [5] 46.9% | [6] 76.7% | [7] 80% | [9] 92.8% | [10] 66%

COc1ccc(C2CC(c3cccc(OCCCCOc4cccc(C5=NN(C(C)=O)C(c6ccc(OC)cc6)C5)c4)c3)=NN2C(C)=O)cc1 (stereo not given)
inactive: [1] 81.6% | [2] 37% | [3] 105% | [4] 77.3% | [5] 95.2% | [6] 74.8% | [7] 44.3% | [8] 81.5% | [9] 46.8% | [10] 85.3%

O=C(CCCCCCN1CC(=O)N2[C@@H](c3ccccc3Br)c3[nH]c4ccccc4c3C[C@H]2C1=O)NO
inactive: [1] 62.7% | [2] 22.6% | [3] 14.4% | [4] 50% | [5] 43.1% | [6] 79.6% | [7] 55.3% | [8] 51% | [9] 39.9% | [10] 42.1%

C#Cc1nc(C(=O)NCCCCCCC(=O)NO)cs1
inactive: [9] 23% | [10] 16.6%
active: [1] -51.1% | [2] 5.86% | [3] -61% | [4] -71.8% | [5] -78.7% | [6] 2.01% | [7] -2.7% | [8] -80.1%

CCC(=C(c1ccc(OCCN(C)C)cc1)c1ccc(OCCN(C)C)cc1)c1ccc(Cl)cc1
active: [1] -28.8% | [2] -16.7% | [3] -83.7% | [4] -79.5% | [5] -85.4% | [6] -37.1% | [7] -72.2% | [8] -82.8% | [9] -69.8% | [10] -66.3%

Cn1cc(-c2cc3ncnc(Nc4ccc(CC(=O)Nc5nc(C(C)(C)C)cs5)cc4)c3s2)cn1
inactive: [1] 38% | [2] 16.2% | [3] 55.9% | [4] 45.6% | [5] 26.4% | [6] 56.2% | [7] 69.6% | [8] 29.1% | [9] 79.1% | [10] 41.5%

CN1CCC[C@]2(C)[C@H]3CC[C@@H]4[C@@H]5[C@H]6OC[C@@]5(CCC6(C)C)CC[C@@]4(C)[C@]3(C)CC[C@H]2C1(C)C
active: [2] 4.84%
inactive: [1] 56.2% | [3] 89.1% | [4] 67.3% | [5] 74.5% | [6] 103% | [7] 103% | [8] 78.4% | [9] 107% | [10] 97.9%

CC(C)NC(=O)c1cc(-c2ccc(NC(=O)Nc3ccc(F)cc3)cc2)nc2cccnc12
inactive: [1] 114% | [2] 110% | [3] 118% | [4] 97.8% | [5] 123% | [6] 109% | [7] 97.7% | [8] 102% | [9] 102% | [10] 102%

Cc1nc(N)sc1-c1csc(Nc2ccc(C(F)(F)F)cc2)n1
inactive: [1] 35.8% | [2] 22.5% | [3] 10.1% | [4] 20.1% | [5] 18.3% | [6] 49.5% | [8] 27.1% | [9] 37.2% | [10] 28.4%
active: [7] 7.89%

CCN(CC)S(=O)(=O)c1ccc(-c2nc(C(Cl)Cl)nc3cc(C)nn23)cc1
inactive: [1] 15.9% | [5] 13.3% | [6] 56.1% | [7] 48% | [8] 50.7% | [9] 59.3%
active: [2] 8.36% | [3] -7.09% | [4] -0.482% | [10] 4.27%

CC(=C(c1ccc(OCCN(C)C)cc1)c1ccc(OCCN(C)C)cc1)c1ccc(Cl)cc1
active: [1] -73.6% | [2] -9.65% | [3] -79.9% | [4] -75.4% | [5] -86.6% | [6] -47.7% | [7] -78.1% | [8] -83% | [9] -69.6% | [10] -63.5%

Cc1csc(/N=C(N)/N=C(\N)c2cccc(C#N)c2)n1
inactive: [1] 97.8% | [2] 43.5% | [3] 68.8% | [4] 88.7% | [5] 73.9% | [6] 77.4% | [7] 51.7% | [8] 76.7% | [9] 80.8% | [10] 45.2%

O=C(/C=C/c1csc(Br)n1)NO
active: [2] 9.85% | [3] 1% | [5] -15.9% | [7] 7.79%
inactive: [1] 25% | [4] 34.1% | [6] 57.6% | [8] 35.4% | [9] 22.3% | [10] 27.1%
